AF4-AF9 inh: inhibitors of AF4 peptide binding to AF9, primary screen, biochemical, AlphaScreen, biotin-AF4 peptide, FLAG-AF9, single point; Protein AF-9 (Homo sapiens), P42568; inhibition, % at 10 µM; actives 0.47% (n = 350,000);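 active means every replicate reaching a set inhibition limit, whatever the replicate mean, cut at about 25% in these data; inconclusive means mean inhibition reaches that limit but some replicates miss it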;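 further: 0% = plate neutral control median and 100% = total signal loss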
Target sequence (P42568 whole entry, looked up): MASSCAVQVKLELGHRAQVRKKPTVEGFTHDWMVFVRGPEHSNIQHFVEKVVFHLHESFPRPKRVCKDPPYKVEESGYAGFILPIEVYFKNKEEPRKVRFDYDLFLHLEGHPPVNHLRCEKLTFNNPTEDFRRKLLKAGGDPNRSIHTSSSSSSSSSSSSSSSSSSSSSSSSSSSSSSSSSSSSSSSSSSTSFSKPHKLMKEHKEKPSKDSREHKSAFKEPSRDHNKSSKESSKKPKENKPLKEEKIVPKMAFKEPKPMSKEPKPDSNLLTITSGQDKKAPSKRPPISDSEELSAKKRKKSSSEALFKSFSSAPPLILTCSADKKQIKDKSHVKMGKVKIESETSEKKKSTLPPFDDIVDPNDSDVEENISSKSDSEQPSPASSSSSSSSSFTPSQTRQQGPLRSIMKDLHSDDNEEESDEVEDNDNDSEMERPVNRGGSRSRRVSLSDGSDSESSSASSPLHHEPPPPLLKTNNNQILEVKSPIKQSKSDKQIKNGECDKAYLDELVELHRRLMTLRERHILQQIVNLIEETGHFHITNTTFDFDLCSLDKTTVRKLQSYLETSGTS
esBAF inh: Bmi1 luciferase reporter increase in mESCs, primary screen, esBAF inhibitor project, mouse ES cells, Bmi1 luciferase knock-in, single point; 24 h; 100% = twice the neutral-well signal; reporter increase, % at 12.5 µM; actives 2% (n = 350,000); AID 602393, 2012; in the data active means activation above about 40%; inconclusive means no clear call, values can overlap the other calls;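 further: 0% = median of the plate's neutral control wells and 100% = double that signal; a rise in the Bmi1 reporter signal indicates esBAF inhibition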
rRNA inh HTS: reduced GFP signal of wild-type E. coli, primary screen, bacterial rRNA inhibitor project, GFP/RFP fluorescence, OD600, single point; GFP signal change (wild-type ribosome), % (concentration not given with the values); AID 720706, 2013; actives 1.6% (n = 350,000); E. coli WT GFP vs humanized-ribosome RFP mutants, 24 h; stronger effect = lower value; DMSO median 0, no signal -100;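 active means significant combined selectivity score with lowered wild-type GFP, culture density cut under 30%, mutant RFP and density less affected; inactive means any of these conditions unmet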
Wnt bcat act: Wnt/beta-catenin pathway activators, primary screen, cell-based, plate reader, single point; Wnt/beta-catenin reporter cell assay, activator; activation, % at 9.35 µM; actives 1.2% (n = 300,000); in the data active means activation above about 30%, passing the limit was not always enough; inconclusive means no clear call, values can overlap the other calls;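 further: 0% = neutral control wells and 100% = positive control wells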
MITF act: activators of MITF-driven TRPM1 promoter reporter, primary screen, cell-based, SK-MEL-5, luciferase, single point; SK-MEL-5 TRPM1-promoter luciferase, 24 h; % of positive control, neutral wells = 0; activation, % at 12.5 µM; actives 0.75% (n = 300,000); AID 588334, 2011;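 active means mean activation of at least 80% with every replicate also reaching 80%; inconclusive means mean reaches 80% but some replicate falls short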;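 further: 0% = neutral control wells and 100% = parthenolide positive control wells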
An asterisk follows results filed as active; ? = inconclusive; . = no result given. A selection: hits, their analogues and other compounds. The true share with any hit is near 3.7%.

SMILES | AF4-AF9 inh | esBAF inh | rRNA inh HTS | Wnt bcat act | MITF act
CCOC(=O)C1CCCN(C(=O)c2cc3cc(Br)ccc3oc2=O)C1 (configuration not stated) | -1 | . | -1 | 1 | 6
Nc1ccccc1Sc1ccc(C(=O)c2ccccc2C(=O)O)cc1[N+](=O)[O-] | -1 | . | -1 | -2 | .
C[C@@H]1CN([C@@H](C)CO)C(=O)c2cccc(NS(C)(=O)=O)c2O[C@@H]1CN(C)Cc1ccc(C(F)(F)F)cc1 | . | -5 | 5 | . | .
CCOCC(=O)N1CCC(Cc2ccccc2)CC1 | 2 | . | 4 | -2 | 5
O=C(NCC[C@H]1CC[C@@H](NS(=O)(=O)c2ccc(F)cc2)[C@@H](CO)O1)Nc1ccc(Cl)cc1 | 7 | 18 | -9 | . | .
COc1ccc(-c2csc(C(C)(O)c3ccc(F)c(F)c3)n2)cc1OC (configuration not stated) | 0 | 2 | -19 | 1 | .
C[C@H]1CCCCO[C@H](CN(C)C(=O)Nc2cccc3ccccc23)[C@@H](C)CN([C@@H](C)CO)C(=O)c2cc(NC(=O)Nc3cccc4ccccc34)ccc2O1 | -5 | 4 | 0 | . | .
Cc1ccc(S(=O)(=O)N2CCC(C)CC2)c([N+](=O)[O-])c1 | 3 | . | -25* | -1 | 5
CN(C)/C=C/c1oc2ccc(O)cc2c1[N+](=O)[O-] | 3 | . | -30* | 7 | 12
CC1C(=O)OC(c2ccc(Br)cc2)C(C)(C)C1=O (configuration not stated) | -1 | 1 | -43* | 3 | 1
COc1ccc(S(=O)(=O)N2CCC3(CC2)CN(C(=O)CN(C)C)[C@@H](CO)c2c3c3ccc(OC)cc3n2C)cc1 | 35* | . | 0 | . | .
CC1CC1C(=O)OCc1cc(=O)n2cc(Br)ccc2n1 (configuration not stated) | . | 47* | . | 41* | 80
Fc1ccccc1NC(=S)N/N=C/c1ccccc1Br | . | 60* | . | . | .
CC(C)N(C(=O)Nc1ccc2nsnc2c1)C(C)C | -1 | . | -16* | -2 | .
CCc1ccc(C#CC2=CC(=O)CC(C)(C)C2)cc1 | 8 | 61* | -17 | 1 | .
CCOC(=O)c1nc(C)sc1-c1ccnn1S(=O)(=O)c1ccccc1C(F)(F)F | 4 | . | . | -4 | .
O=C(Nc1nc2ccccc2[nH]1)c1cccc(Br)c1 | -3 | 51* | 6 | 24 | 15
COc1ccccc1CCNC(=O)c1cccc(NC(=O)CC2SC(N3CCCCC3)=NC2=O)c1 (configuration not stated) | -1 | 7 | -21* | 19 | -21
Nc1ccccc1-c1nnn(CC(=O)Nc2ccc3c(c2)OCCO3)n1 | 0 | 2 | -25* | 1 | -8
NNC(=O)c1ccccc1OCCOc1ccccc1 | 0 | 2 | 2 | -1 | -14
Cc1ccc(-c2nc3ccccc3nc2Cl)cc1 | -1 | . | 20 | 20 | 13
Cc1ccc(C(=O)CCC2CCCCC2=O)cc1 (configuration not stated) | . | 45* | -6 | -3 | 72
Cc1noc(C)c1S(=O)(=O)N(C)C[C@H]1Oc2ccc(NC(=O)Cc3cn(C)c4ccccc34)cc2CC(=O)N([C@@H](C)CO)C[C@@H]1C | 4 | 5 | -2 | . | .
Cc1ccc(N2C(=O)N(CC(=O)NC(c3ccccc3)c3ccccc3)C(=O)C2C)cc1 (configuration not stated) | . | . | . | . | 1
Cc1nc(-c2ccc(F)cc2)c(CC(=O)N2CCN(S(=O)(=O)c3cccc([N+](=O)[O-])c3)CC2)s1 | -2 | -2 | 1 | -2 | -5
SMILES | AF4-AF9 inh | esBAF inh | rRNA inh HTS | Wnt bcat act | MITF act
O=C(N/N=C/C(Br)=C/c1ccccc1)c1ccncc1 | -7 | . | 8 | 8 | -18
O=C(Nc1cccc(NC(=O)c2cccs2)c1)c1ccc(F)cc1 | -1 | 9 | -28* | 1 | 7
O=C(Nc1ccc(Cl)c(Cl)c1)c1ccc(Cn2cc(Cl)cn2)cc1 | -2 | 69* | -24 | -24 | 75
O=C(O)CSc1nc2ccccc2[nH]1 | . | 0 | . | -3 | 3
COc1ccc(OC)c(S(=O)(=O)N2CCNCC2)c1 | 4 | -7 | 16 | 1 | -1
CCOc1cc(NS(=O)(=O)c2ccccc2)c(OCC)cc1NC(=O)c1ccco1 | . | 1 | 1 | . | .
CCOC(=O)Cc1csc(NC(=O)c2cc(C)cc(C)c2)n1 | 2 | 0 | -25* | -2 | 3
CN(C)CCCN(C(=O)c1ccc2ccccc2c1)c1nc2cc3c(cc2s1)OCO3 | 33* | . | -38 | -1 | 23
N#C[C@@H]1[C@H](c2ccc(C3=CCCC3)cc2)[C@@H](CO)N1C(=O)C1CCC1 | -1 | 4 | 0 | . | .
Cc1ccc(S(=O)(=O)N2CCN(C(=O)c3ccc4ccccc4n3)CC2)c(C)c1 | 2 | 58* | . | 12 | 39
COc1ccc(C(=O)Nc2ccc3nc(C)c(C)nc3c2)cc1 | 0 | 62* | -5 | 8 | 36
COc1cccc(-c2ccc3c(c2)[C@H]2[C@H](CCN2S(=O)(=O)c2ccccc2F)[C@@H](CO)N3)c1 | -1 | 5 | -2 | . | .
CN(Cc1ccccc1)C(=O)CN1C(=O)c2ccccc2C1=O | -5 | -2 | 12 | 1 | .
N#C/C(=N\Nc1cccc(F)c1)C(=N)N1CCCCCC1 | -2 | . | 17 | 13 | ?
CC1=CC(C)(C)N(S(=O)(=O)c2ccc(C)cc2)c2cc(C)ccc21 | . | -21 | . | . | -39
Fc1ccc(-c2cnc(-c3cccs3)o2)cc1 | . | -12 | . | 34* | 54
Cc1ccc2c(c1)C(c1ccc(F)cc1)N(C(=O)c1ccccc1Br)CC(=O)N2 (configuration not stated) | 5 | 5 | -26* | -2 | 4
O=C(COC(=O)/C=C/c1ccc(S(=O)(=O)N2CCOCC2)cc1)Nc1ccc(F)c(F)c1F | -2 | 1 | 7 | -4 | 0
CCOC(=O)CSc1ncc(-c2ccccc2)cn1 | . | . | . | . | -1
CNS(=O)(=O)c1ccc(NC(=O)c2csc(C)c2)cc1 | 1 | . | -10 | 0 | 1
COc1ccc(N=Nc2nc3ccc(Br)cc3n2C)cc1 | . | 52* | . | . | 69
Cc1nc(C(=O)Nc2ccccc2)sc1C1(C)CC(c2cccnc2)=NO1 (configuration not stated) | 2 | 46* | -3 | 22 | 53
C[C@H](CO)N1C[C@H](C)[C@H](CN(C)C(=O)C2CC2)Oc2ncc(-c3cccc(F)c3)cc2C1=O | . | . | 1 | . | .
Cc1c(NC(=S)N/N=C/c2cc([N+](=O)[O-])ccc2O)c(=O)n(-c2ccccc2)n1C | 4 | -2 | -22* | -6 | 5
CCc1ccc(Nc2cnn(C34CC5CC(CC(CC(=O)O)(C5)C3)C4)c(=O)c2Cl)cc1 | 1 | 5 | -27* | -6 | 0
CCc1ccc(-c2cc(C(=O)N/N=C/c3ccccn3)[nH]n2)cc1 | 2 | . | -25* | -2 | 24
